Assay results from PubChem BioAssay (NCATS).
Inconclusive results are not listed. Calls of active or inactive are those of the source. The call rests on the fitted dose curve; in most records, active means well fitted cell-killing curve with a large enough effect; inconclusive means small, poorly fitted or top-dose-only effect, or effect the other way; inactive means no such curve, though single readings can be large or run the other way.

Test: Quantitative High-Throughput drug screen in 47 multiple myeloma cell lines against the NCATS MIPE library collection: Delta47_JCRB cell viability assay (AID 1918925; further: nearly all actives have a fitted effect of over 45% in size)
Conditions: Delta47 myeloma viability, CellTiter-Glo ATP, 48 h; series mostly up to 45.8 µM
From the text: PI: Beverly A. Mock Ph.D.
Laboratory of Cancer Biology and Genetics,
Center for Cancer Research, National Cancer Institute,
National Institute of Health, Bethesda, Maryland
Drug resistance and disease progression are common in multiple myeloma (MM) patients, underscoring the need for new therapeutic combinations. […] We hypothesized that effective combinations would reduce MYC expression and enhance p16 activity. […] These preclinical data identify potentially useful drug combinations for evaluation in drug-resistant MM and reveal potential mechanisms of combined drug sensitivity.
Described herein is the primary MIPE qHTS used to cherrypick compounds. Validated compounds were then further tested for potential synergistic activiy.
[1] Peat TJ, Gaikwad SM, Dubois W, Gyabaah-Kessie N, Zhang S, Gorjifard S, Phyo Z, Andres M, Hughitt VK, Simpson RM, Miller MA, Girvin AT, Taylor A, Williams D, D'Antonio N, Zhang Y, Rajagopalan A, Flietner E, Wilson K, Zhang X, Shinn P, Klumpp-Thomas C, McKnight C, Itkin Z, Chen L, Kazandijian D, Zhang J, Michalowski AM, Simmons JK, Keats J, Thomas CJ, Mock BA. Drug combinations identified by high-throughput screening promote cell cycle transition and upregulate Smad pathways in myeloma. Cancer Lett. 2023 Aug 1;568:216284. doi: 10.1016/j.canlet.2023.216284. Epub 2023 Jun 24. PMID: 37356470; PMCID: PMC10408729.
SEQUENCE No. (e.g., 1, 2, 3, etc.); […] (e.g., Cells, Incubation, Reagent, etc.); VALUE and DESCRIPTION.
1; Cells; 5 uL; white, solid bottom 1536-well Greiner assay plate.
2; Compounds; 23 nL; Kalypsis pin tool (Wako USA) equipped with a 1536-well pin head to transfer to the assay plates.
3; Incubation; 48 hours; 37C incubation.
4; Reagent;5uL; CellTiter Glo (Promega).
5; Detector; 425V; Luminescence; Viewlux PerkinElmer.
NOTES (numbers refer to Sequence numbers above)
1. The cell-based screening methods employed in this study were like those previously published. Briefly, the corresponding myeloma cell lines were screened in 1,536-well plates with 500 cells, 5-uL per well for inhibition of cell viability (assessed by measuring ATP levels with CellTiterGlo).
2. NCATS MIPE 4.0 library of approved and investigational drugs were added using the Kalypsis pin tool. Wells treated with DMSO only for 100% viability and media only wells for 0% viability were used as controls.
3. The assay plates were covered and incubated for 48 hours in a 37C, 5% CO2 incubator with controlled humidity.
4. After 48 hours, CellTilter-GloTM luminescent substrate mix (Promega) reagent was added to the assay plate and plates we incubated for 5 min at room temperature.
5. Signal was measured as median relative luminescence units on a ViewLux (PerkinElmer) multiplate reader.
[1] Heske CM, Davis MI, Baumgart JT, Wilson K, Gormally MV, Chen L, Zhang X, Ceribelli M, Duveau DY, Guha R, Ferrer M, Arnaldez FI, Ji J, Tran HL, Zhang Y, Mendoza A, Helman LJ, Thomas CJ. Matrix Screen Identifies Synergistic Combination of PARP Inhibitors and Nicotinamide Phosphoribosyltransferase (NAMPT) Inhibitors in Ewing Sarcoma. Clin Cancer Res. 2017 Dec 1;23(23):7301-7311. doi: 10.1158/1078-0432.CCR-17-1121. Epub 2017 Sep 12. PMID: 28899971; PMCID: PMC6636827.
Potency means the concentration at half of the fitted maximal effect.

Structure (SMILES)	Potency
CN1CCCN(C(=O)c2cccc(-c3ccc(C=C4C(=O)Nc5ccc(Cl)cc54)o3)c2)CC1	20900 nM (active)
C[C@@H](Cc1cc2c(c(C(N)=O)c1)N(CCCO)CC2)NCCOc1ccccc1OCC(F)(F)F	11800 nM (active)
C=C(C)[C@@H]1CC[C@]2(C)CC[C@]3(C)[C@H](CC[C@@H]4[C@@]5(C)CC[C@H](O)C(C)(C)[C@H]5CC[C@]43C)[C@@H]12	inactive
CC[C@H](CC[C@@H](C)[C@H]1CC[C@H]2[C@@H]3CC=C4C[C@@H](O)CC[C@]4(C)[C@@H]3CC[C@]12C)C(C)C	inactive
CC(=O)OCC(=O)[C@@]1(O)CC[C@H]2[C@@H]3CCC4=CC(=O)CC[C@]4(C)[C@@H]3C(=O)C[C@@]21C	inactive
CCOC(=O)N1CCN([N+]([O-])=NOc2ccc([N+](=O)[O-])cc2C#N)CC1	1050 nM (active)
CCc1ccc(C(=O)Nc2cc(CN3CCN(C)CC3)cc(C(F)(F)F)c2)cc1C#Cc1cnc2ccnn2c1	13200 nM (active)
O=C1NC(=O)[C@@H](c2cn3c4c(cccc24)CCC3)[C@H]1c1c[nH]c2ccccc12	235 nM (active)
FC(F)(F)c1ccc(Nc2nc3ccc(Oc4ccnc(-c5ncc(C(F)(F)F)[nH]5)c4)cc3[nH]2)cc1	23500 nM (active)
CC(=O)O[C@H]1C[C@@H]2CC[C@H]3[C@H]4C[C@H]([N+]5(C)CCCCC5)[C@@H](OC(C)=O)[C@@]4(C)CC[C@@H]3[C@@]2(C)C[C@H]1N1CCCCC1	inactive
CC(C=CC(=O)NO)=C[C@@H](C)C(=O)c1ccc(N(C)C)cc1	235 nM (active)
CCCNS(=O)(=O)Nc1ncnc(OCCOc2ncc(Br)cn2)c1-c1ccc(Br)cc1	2640 nM (active)
c1cc(N[C@@H]2CCNC2)nc(-c2cnc3ccc(-c4cn[nH]c4)cn23)c1	9350 nM (active)
CCOc1cc2ncc(C#N)c(Nc3ccc(OCc4ccccn4)c(Cl)c3)c2cc1NC(=O)C=CCN(C)C	590 nM (active)
COc1cc2c(Nc3ccc(Cl)c(Cl)c3F)ncnc2cc1OCC1C[C@@H]2CN(C)C[C@H]2C1	2350 nM (active)
C=C(C)[C@@H]1CC[C@]2(C(=O)O)CC[C@]3(C)[C@H](CC[C@@H]4[C@@]5(C)CC[C@H](O)C(C)(C)[C@@H]5CC[C@]43C)[C@@H]12	inactive
O=C(Nc1nnc(-c2ccco2)o1)c1cc(-c2ccccc2)nc2ccccc12	18700 nM (active)
Cn1cc(CNCC2CCN(c3ncc(C(=O)NO)cn3)CC2)c2ccccc21	74.3 nM (active)
CC(O)(C#Cc1ccc2c(c1)N(c1nc(N)ncc1Cl)CC2)c1nccs1 (stereo not given)	2090 nM (active)
COc1cc(C=CC(=O)CC(=O)C=Cc2ccc(O)c(OC)c2)ccc1O	4290 nM (active)

Structure (SMILES)	Potency
C=C1C(=CC=C2CCC[C@]3(C)[C@@H]([C@H](C)CCCC(C)(C)O)CC[C@@H]23)C[C@@H](O)C[C@@H]1O	9350 nM (active)
O=C(O)CCCCC(CCSCc1ccccc1)SCc1ccccc1 (stereo not given)	inactive
CN(CC(=O)N(Cc1ccc(C2CCCCC2)cc1)c1ccc(C(=O)O)c(O)c1)S(=O)(=O)c1c(F)c(F)c(F)c(F)c1F	5900 nM (active)
CCCCOc1ccc(C(=O)Nc2ccc(F)cc2F)cc1	inactive
C[C@H](NCc1ccc2c(c1)nc(NC(=O)c1ccc(-c3cn[nH]c3)s1)n2CCc1ccccc1)C(C)(C)C	662 nM (active)
C[C@H](NCc1ccc(OCc2cccc(F)c2)cc1)C(N)=O	2090 nM (active)
CCOC(=O)[C@H](CCc1ccccc1)N[C@@H](C)C(=O)N1[C@@H](C(=O)O)C[C@H]2CCC[C@@H]21	8330 nM (active)
O=C(O)C[C@H](O)C[C@H](O)C=Cc1c(C2CC2)nc2ccccc2c1-c1ccc(F)cc1	8330 nM (active)
NC(=O)Nc1cc(-c2ccc(CN3CCOCC3)cc2)sc1C(N)=O	2090 nM (active)
Cc1cnc(Nc2ccc(CN3CCOCC3)cc2)nc1Nc1cccc(S(=O)(=O)NC(C)(C)C)c1	1870 nM (active)
CC(=O)SCC(Cc1ccccc1)C(=O)NCC(=O)OCc1ccccc1 (stereo not given)	1050 nM (active)
CNC(=O)c1ccc(Nc2cc(Nc3ccccc3S(=O)(=O)C(C)C)c3cc[nH]c3n2)nc1	662 nM (active)
COc1ccc(Nc2cc(-c3cnc(N)nc3)nc(N3CCOCC3)n2)cn1	1480 nM (active)
CC(=O)O[C@@]12CO[C@H]1C[C@H](O)[C@@]1(C)C(=O)[C@H](O)C3=C(C)[C@@H](OC(=O)C(O)[C@@H](NC(=O)OC(C)(C)C)c4ccccc4)C[C@@](O)([C@@H](OC(=O)c4ccccc4)[C@@H]21)C3(C)C (stereo not given in full)	inactive
CCc1cnn2c(NCc3ccc[n+]([O-])c3)cc(N3CCCC[C@@H]3CCO)nc12	33.2 nM (active)
CC(C)OC(=O)[C@H](C)N[P@](=O)(OC[C@H]1O[C@@H](n2ccc(=O)[nH]c2=O)[C@](C)(F)[C@H]1O)Oc1ccccc1	inactive
Cn1cnc2c(F)c(Nc3ccc(Br)cc3F)c(C(=O)NOCCO)cc21	inactive
COc1ccc2c(c1OC)C(=O)OC2[C@H]1c2c(cc3c(c2OC)OCO3)CCN1C (stereo not given in full)	187 nM (active)
COc1ccc(C(C)=O)c(O)c1	inactive
Oc1cc(-c2nc(-c3ccccc3)[nH]c2-c2ccncc2)ccc1Cl	4690 nM (active)
